The whole screen tested about 5,500 compounds, of which about 2,000 (36%) were called active. About 18% were inconclusive and are not listed. Rule as the data show it: active = normalized growth mostly below about 0.91 (no sharp cut-off); inconclusive = no clear call, values can overlap the other calls; inactive = mostly above about 0.92. The list shows a part of the results.
Test: chemical genetic growth profiling, strain panel (AID 1159580);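 also: tested at 20 µM; growth read once vehicle control cultures reached saturation at 30 °C; 1 = growth at the plate median or of vehicle wells; lower values mean less growth of the strain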
Conditions: S. cerevisiae deletion strains, growth OD
[1] = locus YHR030C, strain SLT2, stronger effect = lower value
[2] = locus YHR079C, strain IRE1, stronger effect = lower value
[3] = locus YJL095W, strain BCK1, stronger effect = lower value
[4] = locus YJR066W, strain TOR1, stronger effect = lower value
[5] = locus YLR113W, strain HOG1, stronger effect = lower value
[6] = locus YNL183C, strain NPR1, stronger effect = lower value
[7] = locus YOR231W, strain MKK1, stronger effect = lower value
[8] = locus YPL256C, strain CLN2, stronger effect = lower value

Measured: normalized growth

O=C(Nc1cccc(C(F)(F)F)c1)Oc1ccc(F)cc1Cl
active: [1] 0.822 | [5] 0.762 | [8] 0.778
inactive: locus YAR019C, strain CDC15, stronger effect = lower value 0.977 | locus YBL105C, strain PKC1, stronger effect = lower value 0.977 | locus YBR135W, strain CKS1, stronger effect = lower value 0.982 | locus YBR136W, strain MEC1, stronger effect = lower value 0.98 | locus YBR160W, strain CDC28, stronger effect = lower value 0.979 | locus YDL017W, strain CDC7, stronger effect = lower value 0.985 | locus YDL028C, strain MPS1, stronger effect = lower value 0.977 | locus YDL101C, strain DUN1, stronger effect = lower value 0.992 | locus YDL108W, strain KIN28, stronger effect = lower value 0.97 | locus YDL132W, strain cdc53, stronger effect = lower value 0.974 | locus YDL214C, strain PRR2, stronger effect = lower value 0.978 | locus YDR052C, strain DBF4, stronger effect = lower value 0.985 | locus YDR054C, strain cdc34, stronger effect = lower value 0.975 | locus YDR226W, strain ADK1, stronger effect = lower value 0.975 | locus YDR477W, strain SNF1, stronger effect = lower value 0.993 | locus YER123W, strain YCK3, stronger effect = lower value 0.965 | locus YER133W, strain GLC7, stronger effect = lower value 0.983 | locus YFL009W, strain cdc4, stronger effect = lower value 0.974 | locus YFL029C, strain CAK1, stronger effect = lower value 0.977 | locus YFR003C, strain YPI1, stronger effect = lower value 0.982 | locus YFR019W, strain FAB1, stronger effect = lower value 0.987 | locus YFR028C, strain CDC14, stronger effect = lower value 0.98 | locus YGR040W, strain KSS1, stronger effect = lower value 0.977 | locus YGR052W, strain FMP48, stronger effect = lower value 1 | locus YGR092W, strain DBF2, stronger effect = lower value 0.951 | [2] 0.87 | locus YHR082C, strain KSP1, stronger effect = lower value 1.1 | locus YHR205W, strain SCH9, stronger effect = lower value 0.951 | locus YIL147C, strain SLN1, stronger effect = lower value 0.975 | [3] 0.955 | locus YJL128C, strain PBS2, stronger effect = lower value 0.947 | locus YJL157C, strain FAR1, stronger effect = lower value 0.98 | locus YJR016C, strain ILV3, stronger effect = lower value 0.984 | locus YJR066W, strain TOR1 (second series), stronger effect = lower value 0.938 | [4] 1.04 | locus YKL048C, strain ELM1, stronger effect = lower value 1 | locus YKL067W, strain YNK1, stronger effect = lower value 1.01 | locus YKL101W, strain HSL1, stronger effect = lower value 0.983 | locus YKL193C, strain SDS22, stronger effect = lower value 0.983 | locus YKL203C, strain TOR2, stronger effect = lower value 1.02 | locus YLR133W, strain CKI1, stronger effect = lower value 0.976 | locus YLR403W, strain SFP1, stronger effect = lower value 0.964 | locus YML070W, strain DAK1, stronger effect = lower value 0.979 | locus YMR001C, strain CDC5, stronger effect = lower value 0.984 | locus YMR205C, strain PFK2 (second series), stronger effect = lower value 1 | locus YMR277W, strain FCP1, stronger effect = lower value 0.977 | locus YNL006W, strain LST8, stronger effect = lower value 0.976 | locus YNL020C, strain ARK1, stronger effect = lower value 0.967 | locus YNL161W, strain CBK1, stronger effect = lower value 0.983 | [6] 0.998 | locus YNL207W, strain RIO2, stronger effect = lower value 0.972 | locus YNL222W, strain SSU72, stronger effect = lower value 0.973 | locus YNL307C, strain MCK1 (second series), stronger effect = lower value 0.982 | locus YOL078W, strain AVO1, stronger effect = lower value 0.983 | locus YOL136C, strain PFK27, stronger effect = lower value 0.969 | locus YOR061W, strain CKA2, stronger effect = lower value 0.983 | locus YOR119C, strain RIO1, stronger effect = lower value 1.05 | [7] 0.912 | locus YOR329C, strain SCD5, stronger effect = lower value 0.979 | locus YPL031C, strain PHO85, stronger effect = lower value 0.97 | locus YPL153C, strain RAD53, stronger effect = lower value 0.974 | locus YPL204W, strain HRR25, stronger effect = lower value 0.992 | locus YPL209C, strain IPL1, stronger effect = lower value 0.979 | locus YPR025C, strain CCL1, stronger effect = lower value 0.979 | locus YPR106W, strain ISR1, stronger effect = lower value 0.99 | locus YPR111W, strain DBF20, stronger effect = lower value 0.964 | strain NNK1, stronger effect = lower value 0.989 | strain TSCII, stronger effect = lower value 0.972

O=C(NC(=O)c1c(F)cccc1F)Nc1cc(Cl)c(OC(F)(F)C(F)C(F)(F)F)cc1Cl (stereo unspecified)
inactive: locus YAL021C, strain ccr4, stronger effect = lower value 0.983 | locus YAL026C, strain drs2, stronger effect = lower value 0.987 | locus YAL030W, strain snc1, stronger effect = lower value 0.998 | locus YBL061C, strain skt5, stronger effect = lower value 0.974 | locus YBR009C, strain hhf1, stronger effect = lower value 0.997 | locus YBR023C, strain chs3, stronger effect = lower value 0.981 | locus YBR171W, strain sec66, stronger effect = lower value 0.987 | locus YBR231C, strain swc5, stronger effect = lower value 0.977 | locus YBR279W, strain paf1, stronger effect = lower value 0.988 | locus YCL011C, strain gbp2, stronger effect = lower value 0.987 | locus YCL016C, strain dcc1, stronger effect = lower value 0.988 | locus YCL061C, strain MRC1, stronger effect = lower value 0.989 | locus YCL069W, strain vba3, stronger effect = lower value 0.99 | locus YCR088W, strain abp1, stronger effect = lower value 0.988 | locus YDL005C, strain med2, stronger effect = lower value 0.984 | locus YDL040C, strain nat1, stronger effect = lower value 0.98 | locus YDR001C, strain nth1, stronger effect = lower value 0.991 | locus YDR069C, strain doa4, stronger effect = lower value 0.989 | locus YDR137W, strain rgp1, stronger effect = lower value 0.988 | locus YDR159W, strain sac3, stronger effect = lower value 1 | locus YDR195W, strain ref2 1.01 | locus YDR297W, strain sur2, stronger effect = lower value 0.978 | locus YDR334W, strain swr1, stronger effect = lower value 0.981 | locus YDR335W, strain msn5, stronger effect = lower value 0.99 | locus YDR392W, strain spt3, stronger effect = lower value 0.98 | locus YEL003W, strain gim4, stronger effect = lower value 1.01 | locus YEL037C, strain rad23, stronger effect = lower value 0.991 | locus YEL061C, strain CIN8 (second series), stronger effect = lower value 0.995 | locus YER015W, strain faa2, stronger effect = lower value 0.983 | locus YER016W, strain bim1, stronger effect = lower value 0.996 | locus YER111C, strain swi4, stronger effect = lower value 0.982 | locus YER155C, strain BEM2 (second series), stronger effect = lower value 0.998 | locus YFR010W, strain ubp6, stronger effect = lower value 0.986 | locus YGL167C, strain pmr1, stronger effect = lower value 0.977 | locus YGL173C, strain kem1, stronger effect = lower value 0.999 | locus YGL227W, strain vid30, stronger effect = lower value 0.997 | locus YGL240W, strain doc1, stronger effect = lower value 0.99 | locus YGL253W, strain hxk2, stronger effect = lower value 0.987 | locus YHR013C, strain ard1, stronger effect = lower value 0.96 | locus YHR027C, strain rpn1, stronger effect = lower value 0.996 | [1] 1.04 | [2] 1.03 | locus YHR142W, strain chs7, stronger effect = lower value 0.997 | locus YJL092W, strain hpr5, stronger effect = lower value 0.993 | locus YJL095W, strain BCK1 (second series), stronger effect = lower value 0.986 | [3] 1.04 | locus YJL115W, strain asf1, stronger effect = lower value 0.987 | locus YJL129C, strain trk1, stronger effect = lower value 0.988 | locus YJL154C, strain vps35, stronger effect = lower value 0.985 | locus YJL164C, strain tpk1, stronger effect = lower value 0.988 | locus YJL166W, strain qcr8, stronger effect = lower value 0.995 | locus YJL187C, strain SWE1, stronger effect = lower value 0.986 | [4] 0.977 | locus YKL160W, strain elf1, stronger effect = lower value 0.983 | locus YKR026C, strain gcn3, stronger effect = lower value 0.989 | locus YKR091W, strain srl3, stronger effect = lower value 0.989 | locus YLL001W, strain dnm1, stronger effect = lower value 0.996 | locus YLL026W, stronger effect = lower value 0.995 | locus YLL041C, strain sdh2, stronger effect = lower value 0.994 | locus YLR027C, strain aat2, stronger effect = lower value 0.993 | [5] 1.01 | locus YLR221C, strain rsa3, stronger effect = lower value 0.984 | locus YLR258W, strain gsy2, stronger effect = lower value 0.999 | locus YLR262C, strain YPT6 (second series), stronger effect = lower value 0.995 | locus YLR320W, strain mms22, stronger effect = lower value 0.981 | locus YLR342W, strain FKS1, stronger effect = lower value 0.985 | locus YLR357W, strain rsc2, stronger effect = lower value 0.994 | locus YLR370C, strain arc18, stronger effect = lower value 0.986 | locus YLR384C, strain iki3, stronger effect = lower value 0.976 | locus YML120C, strain ndi1, stronger effect = lower value 0.987 | locus YMR058W, strain fet3, stronger effect = lower value 0.994 | locus YMR125W, strain sto1, stronger effect = lower value 0.979 | locus YMR129W, stronger effect = lower value 0.997 | locus YMR205C, strain PFK2, stronger effect = lower value 0.982 | locus YMR231W, strain pep5, stronger effect = lower value 1 | locus YNL071W, strain lat1, stronger effect = lower value 0.992 | [6] 0.973 | locus YNL209W, strain ssb2, stronger effect = lower value 0.978 | locus YNL248C, strain rpa49, stronger effect = lower value 0.991 | locus YNL322C, strain KRE1 (second series), stronger effect = lower value 0.993 | locus YNR049C, strain mso1, stronger effect = lower value 0.986 | locus YOR001W, strain rrp6, stronger effect = lower value 0.987 | locus YOR070C, strain gyp1, stronger effect = lower value 0.989 | locus YOR080W, strain dia2, stronger effect = lower value 0.991 | locus YOR083W, strain WHI5, stronger effect = lower value 0.988 | locus YOR106W, strain vam3, stronger effect = lower value 0.994 | [7] 0.992 | locus YOR265W, strain rbl2, stronger effect = lower value 0.985 | locus YOR270C, strain vph1, stronger effect = lower value 0.987 | locus YOR290C, strain snf2, stronger effect = lower value 0.977 | locus YPL051W, strain arl3, stronger effect = lower value 0.997 | locus YPL078C, strain atp4, stronger effect = lower value 0.99 | locus YPL106C, strain sse1, stronger effect = lower value 0.976 | locus YPL240C, strain hsp82, stronger effect = lower value 0.984 | [8] 1.03

From PubChem BioAssay AID1159580 (chemical genetic matrix, 2015)
